# HTT ATP protect: Huntington cell model cytoprotection by ATP luminescence; PC12 HTT-Q103 induced, cytoprotection, ATP luminescence, 40 h; Potency, µM (titrated, usually from 56.4 µM), without a hit: cytoprotection (ATP increase), most hits filed as activators; 0.14% of 230,000 active; active = well fitted curve in the direction sought with a large enough effect; inconclusive = small, poorly fitted or top-dose-only effect, or another doubt; inactive = no such curve, though single readings can be large; an effect the other way counts as inactive or inconclusive; note: potency is the fitted concentration of half-maximal effect; % of control where 0% means no effect; nearly all actives have a fitted effect of over 45% in size
#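 Rat PC12, Q103 Htt exon1-GFP fusion, ecdysone promoter; tebufenozide inducer 100 nM final; compound titration; qHTS, 1500 cells/well; ATPlite luminescent read.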
# HPGD inh: blocks human HPGD enzyme activity | 4.3% of 150,000 active | purified HPGD, NADH fluorescence kinetic, PGE2 substrate | AID 894 | Potency, µM, inactives show top-dose activity change, negative = inhibition, actives largely listed as inhibitors | P15428; note: potency is the fitted concentration of half-maximal effect; % is set by controls: 0 for no effect and ±100 for the full control effect
# Target sequence (P15428 whole entry, looked up): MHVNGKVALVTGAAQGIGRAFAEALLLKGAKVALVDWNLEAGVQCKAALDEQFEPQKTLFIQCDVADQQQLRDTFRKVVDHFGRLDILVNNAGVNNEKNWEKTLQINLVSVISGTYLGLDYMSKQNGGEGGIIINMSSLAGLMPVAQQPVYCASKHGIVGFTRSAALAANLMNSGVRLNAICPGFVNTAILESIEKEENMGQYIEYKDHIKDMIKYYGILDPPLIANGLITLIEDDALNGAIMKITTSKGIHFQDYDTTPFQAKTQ
#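 20 nM HPGD preincubated 15 min at room temperature with compound in 50 mM Tris-HCl pH 8, 0.01% Tween 20. Started with 1 mM NAD+ and 30 uM prostaglandin E2; NADH fluorescence (360/450 nm) read 5 times over 30-s intervals, last minus first.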
# ALDH1A1 inh: ALDH1A1 (human) enzyme inhibition | P00352 | Purified ALDH1A1, NADH fluorescence, propionaldehyde substrate | Potency, µM (series often up to 75.3 µM), for inactives: at the top dose activity, negative = inhibition, usual class: inhibitors | 7.3% of 220,000 active;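 note: potency is the fitted concentration of half-maximal effect; plate controls were no enzyme wells and a reference inhibitor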
# Target sequence (P00352 whole entry, looked up): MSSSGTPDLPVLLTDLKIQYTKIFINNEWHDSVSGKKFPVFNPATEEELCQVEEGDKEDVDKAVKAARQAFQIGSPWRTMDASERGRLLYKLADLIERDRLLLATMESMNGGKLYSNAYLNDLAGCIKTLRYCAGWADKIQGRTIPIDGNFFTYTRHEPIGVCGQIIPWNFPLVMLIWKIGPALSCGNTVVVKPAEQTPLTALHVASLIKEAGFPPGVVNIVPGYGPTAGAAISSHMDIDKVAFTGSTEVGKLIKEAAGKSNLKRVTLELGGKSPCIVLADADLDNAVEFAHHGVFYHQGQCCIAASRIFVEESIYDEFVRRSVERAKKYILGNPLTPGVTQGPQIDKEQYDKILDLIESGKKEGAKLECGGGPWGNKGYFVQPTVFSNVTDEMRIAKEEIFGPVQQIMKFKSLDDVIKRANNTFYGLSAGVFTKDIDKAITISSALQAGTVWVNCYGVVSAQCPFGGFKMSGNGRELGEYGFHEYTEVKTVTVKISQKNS
# RGS12 GoLoco inh: blocks human Gai1 binding to RGS12 GoLoco peptide, red readout. P63096. Gai1:RGS12 GoLoco peptide FP, rhodamine, 10 min. Potency, µM (top dose mostly 61.6 µM), for inactives: at the highest dose activity, negative = inhibition, most hits filed as inhibitors. 0.44% of 230,000 active; active = well fitted inhibition curve with a large enough effect, not every such curve was filed as active; inactive = no such curve, though single readings can be large or run the other way; note: potency is the fitted concentration of half-maximal effect; % is set by controls: 0 for no effect and ±100 for the full control effect; nearly all actives have a fitted effect of over 30% in size
# PNC assembly inh: perinucleolar compartment assembly inhibition; PC3M PTB-GFP, PNC prevalence imaging, 16 h; active compounds read low; activity change (PNC), negative = inhibition, % at 10 µM; 3.1% of 140,000 active; AID 2417;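 active = readout at or below -70, meaning at least 70% loss of cells showing the perinucleolar compartment, a nuclear body marking cancer cells; inconclusive = readout between -30 and a set limit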;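 note: plate controls were DMSO wells for no effect and camptothecin positive control wells for full effect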
#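 Compounds are pinned in duplicate onto adhered PC3M cells stably expressing GFP-tagged PTB and incubated 16 h at 37 C. Cells are then fixed, nuclei stained with Hoechst, and PNC-positive cells counted.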
# HTT aggregate: mutant huntingtin aggregation inhibition; PC12 HttQ103-GFP aggregates, Acumen cytometry, 40 h; Potency, µM (doses to about 46.1 µM), for the others: top-dose activity change, negative = inhibition, actives largely listed as inhibitors; 1.1% of 220,000 active; active = well fitted curve in the direction sought with a large enough effect; inconclusive = small, poorly fitted or top-dose-only effect, or another doubt; inactive = no such curve, though single readings can be large; an effect the other way counts as inactive or inconclusive; note: potency is the fitted concentration of half-maximal effect; % is set by controls: 0 for no effect and ±100 for the full control effect; nearly all actives have a fitted effect of over 60% in size
#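 Read-out: GFP aggregate count by laser scanning cytometer (488 nm excitation, 500-530 nm emission, 1–25 µm objects >6 SD above background). Cells: PC12, inducible HTTex1-Q103-GFP, 100 nM tebufenozide; compounds titrated.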
# * marks the source's active call; other numbers are inactive results; u = inconclusive; x = no result given; [ ] = dose if it differs, or a comment. This is a sample that favours compounds with a hit; in the whole collection about 11% have one here. Unless noted, calls come from the whole dose curve; as a rule, active = well fitted inhibition curve with a large enough effect (not every such curve was filed as active); inconclusive = small, poorly fitted or top-dose-only effect, or another doubt; inactive = no such curve, though single readings can be large or run the other way.
SMILES,HTT ATP protect,HPGD inh,ALDH1A1 inh,RGS12 GoLoco inh,PNC assembly inh,HTT aggregate
CCOC(=O)c1c(C)nc2ccccc2c1C,-10.8%,-12.2%,-6.0%,-28.4%,u,15.3%
CC(=O)/C(=N/Nc1ccccc1C)N1CCOCC1,-4.7%,-27.4%,17.8µM*,9.4%,-3.0,-2.7%
O=C(Nc1ccc(S(=O)(=O)N2CCOCC2)cc1)C1COc2ccccc2O1 (configuration not stated),-1.7%,4.6%,1.2%,-2.9%,u,13.3%
COc1ccc(OC)c(Nc2cc(C)nc3nc(C)nn23)c1,22.7%[10 µM],2µM*,0.6%,5.8%,7.2,-5.7%
COc1ccc(NC(=O)N2CCCC3(CCN(C(=O)c4cc(C(F)(F)F)cc(C(F)(F)F)c4)CC3)C2)cc1,-11.1%,-7.1%,2.3%,4.2%,x,x
N#Cc1c(-n2cccc2C=O)sc2c1CCCC2,-43.7%,x,31.6µM*,6.6%,x,-20.9%
COc1ccc(NC(=O)N(CCC(C)C)C(C)c2ccccn2)c(OC)c1 (configuration not stated),-14.0%,-16.7%,14.1µM*,-4.6%,17.8,1.7%
O=S(=O)(c1ccccc1)N1CCC2(CC1)CN(c1ncccn1)C2,-30.6%,u,u,4.3%,x,x
CCOc1ccc(N(CC(=O)Nc2ccc(C)c(C)c2)S(=O)(=O)c2c(C)noc2C)cc1,17.8%[10 µM],-6.1%,-4.3%,2.7%,u,20µM*
Cc1ccc(S(=O)(=O)NC2c3cccc4cccc(c34)C2Sc2n[nH]c(N)n2)cc1 (configuration not stated),-0.5%[10 µM],-14.2%,3.98µM*,-4.0%,-24.0,24.3%
Nc1nc(CN2CCN(Cc3ccc4c(c3)OCO4)CC2)nc(Nc2ccccc2)n1,19.4%[10 µM],-7.1%,-13.4%,-2.4%,-129.2*,2.6%
OCCNc1nc(C2CC2)nc2c1nnn2Cc1ccccc1Cl,-1.6%[10 µM],-11.4%,u,-0.3%,u,-13.8%
C=CCn1c(-c2cccc(S(=O)(=O)N(CC)CC)c2)n[nH]c1=S,-38.0%,x,2.24µM*,8.0%,x,-23.9%
O=C1/C(=C/c2ccc(F)cc2)SC(=S)N1Nc1ncc(C(F)(F)F)cc1Cl,-9.0%,-25.2%,u,-3.8%,38.6,-9.0%[9.22 µM]
CCCCOC1(c2ccccc2)NC(=S)NN=C1c1ccccc1 (configuration not stated),13.3%[10 µM],-5.4%,0.562µM*,5.4%,3.6,3.4%
COc1ccc(C(=O)CCN2CCN(c3ccccc3OC)CC2)cc1,x,x,0.141µM*,-2.2%,x,u
CSc1nc2ccc(NC(=O)C3CCCO3)cc2s1 (configuration not stated),-37.0%,28.2µM*,u,3.0%,10.0,-14.8%
C=C(C)C1CC=C(C)C(OC(C)=O)C1 (configuration not stated),-9.0%,-1.6%,-3.5%,0.6%,x,x
S=C(S)O[C@@H]1C[C@@H]2C[C@H]1[C@@H]1CCC[C@H]21,u,-26.1%,6.5%,8.3%,x,x
CCCC(=O)Nc1ccc2nc(SCC(=O)Nc3ccc(N4CCOCC4)c(Cl)c3)sc2c1,-35.4%,-21.1%,u,4.47µM*,-2.7,u
Cc1ccc(NC(=O)/C(C#N)=C(\N)C(Cl)(Cl)Cl)nc1,-20.0%,x,u,3.55µM*,x,-9.4%
Cc1ccc(C#CC[N+]2(CC#Cc3ccc(C)cc3)CCCCC2)cc1,-16.7%[10 µM],-5.9%,4.1%,-4.4%,-15.8,11.2µM*
CS(=O)(=O)Oc1ccc(Br)cc1/C=C1/N=C(c2ccco2)OC1=O,13.7%[10 µM],-14.3%,2.1%,2.0%,28.8,14.7%
O=[N+]([O-])c1ccc(CN2CCSCC2)cc1,8.2%[10 µM],x,-12.9%,-1.9%,x,11.8%
Cc1ccc(S(=O)(=O)N2CCN(C(=O)CSc3ncc(C(F)(F)F)cc3Cl)CC2)cc1,-32.6%,-12.2%,2.82µM*,3.0%,12.4,u
SMILES,HTT ATP protect,HPGD inh,ALDH1A1 inh,RGS12 GoLoco inh,PNC assembly inh,HTT aggregate
c1ccc(N2CCN(c3nnnn3-c3ccccc3)CC2)cc1,-22.8%,-2.5%,u,-3.8%,4.5,8.2%[9.22 µM]
CCOC(=O)CSC1=C(C#N)C(c2ccc(Cl)cc2)C(C(=O)OC)C(=O)N1 (configuration not stated),-16.8%[0.074 µM],-26.4%,25.1µM*,-1.8%,u,2.8%
COc1ccc(CCNc2ccncn2)cc1OC,-28.0%,-3.2%,3.4%,-17.1%,u,-31.9%
O=C(NCc1ccccc1)c1cccc(COc2ccc3c(c2)CCC3)c1,-7.0%[10 µM],-7.7%,2.2%,7.8%,u,-20.1%
O=C(/C=C/c1ccccc1Cl)NCCc1ccccc1,-24.6%,15.8µM*,-7.4%,8.3%,23.6,9.8%
COC(=O)c1ccc(NC(=O)c2ccccc2)o1,-0.2%,31.6µM*,-12.4%,-9.0%,-24.5,13.0%
CCN(CC)S(=O)(=O)c1ccc(N2CCOCC2)c(NS(=O)(=O)c2ccc(C(C)C)cc2)c1,-1.7%[10 µM],-4.2%,-1.5%,0.0%,7.5,17.2%
Cc1ccc(NC(=O)c2ccc([N+](=O)[O-])o2)cc1S(=O)(=O)N1CCOCC1,x,x,u,6.1%,x,u
COc1ccc(-c2c3c([nH]c(=S)c2C#N)CCC3)cc1,3.8%[10 µM],10µM*,14.1µM*,-3.3%,u,3.4%
COc1ccc(Cl)cc1NC(=O)C(C)N(C)Cc1cccc(Cl)c1Cl (configuration not stated),-1.4%[10 µM],x,-4.0%,x,-101.1*,-1.3%
CCCOC(=O)/C(=C\C=C\c1ccco1)NC(=O)c1ccccc1,0.1%,x,20µM*,26.3%,x,29.2%
Cc1cc(C=O)c(C)n1-c1ccc(NC2CCCC2)c([N+](=O)[O-])c1,13.1%,u,u,29.4%,48.2,-23.7%
COCCOC(=O)c1[nH]c2c(c1C)C(=O)C(C(=O)OC)C(C)C2 (configuration not stated),-49.9%,-6.5%,-6.3%,3.5%,46.4,2.3%
C[C@@H](C(=O)Nc1nc(-c2ccccn2)cs1)N1C(=O)C2CCCCC2C1=O (some centres not stated),2.6%,25.1µM*,12.6µM*,2.4%,38.3,u
S=c1[nH]nc(-c2ccc(Cl)cc2Cl)n1-c1ccc2c(c1)OCCO2,14.4%[10 µM],x,x,2.6%,x,22.1%[9.22 µM]
CC1CCC(C(=O)O)NC1c1ccc(C#CCN(C)C)cc1 (configuration not stated),5.0%[10 µM],x,23.2%[13.5 µM],x,x,x

# Bioassay records deposited in PubChem BioAssay by National Center for Advancing Translational Sciences (NCATS).
